# Measurements reported in PubChem BioAssay (NCI).
# About 79,000 compounds went through this panel and 15% of them were active in at least one assay; those are over-represented in the sample as a whole. Unmarked numbers belong to inactive results. Active and inactive are the calls of the source. Rule as the data show it: active = growth inhibition above about 70%; inactive = the rest.
# Assay: NCI Yeast Anticancer Drug Screen. Data for the rad18 strain (AID 177)
# Details: S. cerevisiae rad18 mutant growth inhibition, hits give high values
# Procedure: Growth inhibition of yeast strains with defined genetic alterations is measured as a screen for potential anti-cancer activity. Selected strains with alterations in DNA damage repair or cell cycle control were exposed to compounds and growth inhibition was measured relative to vehicle treated controls. The strain used in this assay is rad18
SMILES,growth inhibition (at 1.2 µM),growth inhibition (at 3.7 µM),growth inhibition (at 11.0 µM),growth inhibition (at 33.0 µM),growth inhibition (at 100.0 µM)
CC(Cc1ccccc1)N(C)Cc1nc(C2CCC([N+](=O)[O-])O2)no1 (stereo not given),14%,36%,69%,86% (active),95% (active)
O=C(c1ccccc1)C1C(c2ccccc2[N+](=O)[O-])N1C1CCCCC1 (stereo not given),10%,23%,65%,88% (active),91% (active)
CC1CN1C1=C(Cl)C(=O)C(N2CC2C)=C(Cl)C1=O (stereo not given),92% (active),96% (active),96% (active),97% (active),97% (active)
CC1CC(Br)C(=O)O1 (stereo not given),-57%,-50%,-28%,69%,88% (active)
Nc1ccc(Cl)cc1C(=O)c1ccccc1,-12%,-12%,-2%,69%,97% (active)
O=c1c2ccccc2[se]n1-c1cccnc1,12%,-26%,3%,42%,58%
COc1cc(C2c3cc4c(cc3[C@@H](Nc3ccc(N)cc3)C3COC(=O)[C@H]23)OCO4)cc(OC)c1O (stereo not given in full),-11%,72% (active),93% (active),93% (active),85% (active)
Nc1nc(N)c2c(Cl)c(CNc3ccc(C(=O)NC(CC(=O)O)C(=O)O)cc3)ccc2n1 (stereo not given),48%,54%,57%,78% (active),84% (active)
